Most compounds without a hit are left out; they make up all but 3% or so of the library.
SENP7 inh – SENP7 protease inhibition | Q9BQF6 | inhibition, % at 5 µM | 330,000 compounds, 1.5% hits | recombinant SENP7, Z-RLRGG-aminoluciferin luminescence, 40 min;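 active = inhibition above about 50% at the single test dose, limit read from the data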;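 also: plate controls were DMSO with enzyme for no effect and no enzyme buffer wells for full effect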
Target sequence (Q9BQF6 706-1050 limits assumed): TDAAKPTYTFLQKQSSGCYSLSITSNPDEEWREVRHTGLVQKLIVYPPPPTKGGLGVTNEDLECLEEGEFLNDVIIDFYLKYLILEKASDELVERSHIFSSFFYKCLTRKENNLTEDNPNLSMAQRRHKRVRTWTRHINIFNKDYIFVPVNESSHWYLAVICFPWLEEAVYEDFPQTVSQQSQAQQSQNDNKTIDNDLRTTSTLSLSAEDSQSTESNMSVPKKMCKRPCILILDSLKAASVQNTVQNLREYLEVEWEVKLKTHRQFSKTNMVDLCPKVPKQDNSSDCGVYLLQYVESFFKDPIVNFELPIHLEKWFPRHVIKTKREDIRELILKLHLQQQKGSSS
SENP8 block-1 – inhibitors of human SENP8 protease; purified SENP8, Z-RLRGG-aminoluciferin cleavage, luminescence; Q96LD8; 330,000 compounds, 1.2% hits; inhibition, % at 10 µM; in the data active = inhibition above about 50%
Target sequence (Q96LD8 whole entry, looked up): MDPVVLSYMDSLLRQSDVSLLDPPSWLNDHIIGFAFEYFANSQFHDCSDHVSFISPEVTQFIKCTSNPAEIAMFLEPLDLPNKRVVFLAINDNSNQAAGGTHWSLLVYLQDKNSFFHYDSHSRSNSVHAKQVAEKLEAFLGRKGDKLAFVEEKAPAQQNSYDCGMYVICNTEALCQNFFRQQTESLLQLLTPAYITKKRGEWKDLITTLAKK
SENP6 block – inhibitors of human SENP6 protease | Q9GZR1 | Recombinant SENP6 catalytic domain, aminoluciferin luminescence | inhibition, % at 10 µM | 330,000 compounds, 1.8% hits;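 active = inhibition above about 50% at the single tested dose, limit read from the data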;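 also: plate controls were DMSO wells with enzyme for no effect and DMSO wells lacking enzyme for full effect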
PPC-1+TRAIL kill – PPC-1 cancer cell killing with TRAIL present; PPC-1 cells + TRAIL, ATPLite viability luminescence; cell killing (% activity), % at 4 µM or 5 µM; 220,000 compounds, 0.41% hits;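 active = cell killing above 50% in the first pass at 4 µM, then a duplicate retest at 5 µM averaging 50% or more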;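 also: plate controls were cells with TRAIL plus DMSO for no effect and medium-only wells lacking cells for full effect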
SENP8 block-2 – blocks human SENP8 cleavage of Nedd8 substrate | inhibition, % at 20 µM | recombinant SENP8, Nedd8 substrate fluorescence | Q96LD8 | 360,000 compounds, 0.64% hits; in the data active = inhibition mostly above about 40%, no sharp cut-off; inactive = mostly below about 27%
C8 TRAIL sens – caspase-8 TRAIL sensitization; inhibition (viability loss, TRAIL sensitization), % at 10 µM; 360,000 compounds, 1% hits; NB7+C8 cells + TRAIL, ATPlite viability luminescence;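 active = compounds causing at least 50% loss of cell viability in the single-dose screen, relative to plate controls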
Numbers without * were called inactive; i = inactive; / = no result shown.

SMILES	SENP7 inh	SENP8 block-1	SENP6 block	PPC-1+TRAIL kill	SENP8 block-2	C8 TRAIL sens
S=c1nc[nH]c2nc[nH]c12	0	-4	-10	/	8	71*
N#CC1(Nc2ccc([N+](=O)[O-])cc2)CCCC1	/	/	/	/	34	-6
Cc1cc(C)cc(C(=O)O/N=C(\N)c2ccc(Br)cc2)c1	0	-5	-4	0	8	90*
O=C(NC1=NCCS1)c1cc(-c2ccc(F)cc2)nc2ccccc12	0	9	3	14	-30	10
Cc1ccccc1Nc1c(-c2ccc(N3CCOCC3)cc2)nc2cnccn12	8	-2	-11	34	i	48*
CCOC(=O)c1c(CC(C)C)csc1NC(=O)c1ccccc1C(=O)O	6	-5	-13	5	-40	12
Cc1ccc(S(=O)(=O)N2C[C@H]3[C@H]4C(=O)N(c5ccccc5)C(=O)[C@H]4CC(=O)[C@H]3[C@@H]2c2cccc3ccccc23)cc1	/	/	/	/	16	-7
CCOC(=O)N1CCN(C(=O)/C=C/c2c(C)nn(-c3ccc(F)cc3)c2Cl)CC1	/	/	/	5	11	-4
COc1c(Cl)cc(Br)c(OC)c1C(=O)NC(=O)Nc1nc(C)cc(C)n1	4	-2	-16	10	4	11
CCOC(=O)c1[nH]c2cc(OC)c(OC)cc2c1N	2	-4	0	7	-275	-10
O=C(O)CCCN1C(=O)C2C3CC(C2C1=O)C1C(c2ccccc2)c2sc(=O)n(-c4ccccc4)c2SC31 (stereo not given)	-7	-6	25	16	4	-1
CCC(C)N(CC(=O)Nc1cccc(C)c1C)C(=O)CCl (stereo not given)	-2	4	3	9	17	97*
CC(=O)N(C)C1=C(O)c2ccccc2C(=O)C1=O	14	-1	15	6	85*	10
CCN1CCN(c2c(Cl)cccc2NC(=O)c2ccc([N+](=O)[O-])o2)CC1	18	0	0	/	14	59*
COc1ccc(NC(=O)c2cc(C3CCCCN3S(=O)(=O)Cc3ccccc3)on2)c(C)c1 (stereo not given)	/	/	/	/	31	2
NC(=S)Nc1cc2ccccc2c2ccccc12	-7	7	9	8	-127	0
Cn1c(Nc2ccccc2)nc2ccccc21	1	-8	-15	/	21	14
COc1ccc(NC(=O)c2cc(-c3ccncc3)nc3ccc(Br)cc23)cc1OC	10	-7	-3	/	14	54*
O=C(Nc1nc2ccccc2n1CCN1CCCC1)C1CCCCC1	-8	-6	-15	10	22	14
Nc1c(S(=O)(=O)c2cccs2)c2nc3ccccc3nc2n1CCc1ccccc1	27	31	53*	11	/	/
CCOC(=O)c1c(NC(=O)/C=C/c2ccc(C)o2)sc(C)c1C	-7	-6	-5	-5	-81	-7
Cc1c(C)n(C)c2ccc(C(=O)NCCN3CCOCC3)cc12	2	-2	4	/	-174	-7
COCCN(C(=O)c1ccc2ccccc2c1)c1c(N)n(Cc2ccccc2)c(=O)[nH]c1=O	2	14	-9	15	9	3
CSc1cccc(NC(=O)CC2Oc3ccccc3NC2=O)c1 (stereo not given)	-10	-4	-19	/	5	17
CCc1nc2ccc(C(=O)NCCCN3CCCC3=O)cn2c1N(C)C(=O)Nc1ccccc1OC	/	/	/	/	-11	-2
SMILES	SENP7 inh	SENP8 block-1	SENP6 block	PPC-1+TRAIL kill	SENP8 block-2	C8 TRAIL sens
O=[N+]([O-])c1ccccc1-c1cc(-c2ccccc2O)n[nH]1	14	36	61*	39	10	10
CCOC(=O)N1CCc2c(sc3c2c(=O)n(-c2ccc(CC)cc2)c(=O)n3CC(=O)NCC2CCCO2)C1 (stereo not given)	8	2	7	/	8	9
C=CCOc1c(Br)cc(/C=C2/C(=O)ON=C2C)cc1OC	1	-3	8	/	32*	-26
CCn1c2ccccc2nc2cc3c(cc21)c(Cl)c(=O)c1ccccc13	/	/	/	/	81*	79*
C/C(=N\Nc1cc(N2CCOCC2)ncn1)c1ccc(O)cc1	-1	-3	-15	/	14	-14
CCOC(=O)Cc1csc(NC(=S)NC(=O)c2ccc(C)cc2)n1	2	-9	11	27	21	82*
CC1Cc2ccccc2N1S(=O)(=O)c1cnc(Cl)c(Br)c1 (stereo not given)	-3	3	-3	38	28	-9
OCC1(Cc2cccc(Cl)c2)CCCN(Cc2cnn(-c3ccccc3)c2)C1 (stereo not given)	5	-4	-5	9	18	-9
Cc1ccc(NC(=O)/C=C2\NC(=O)CS2)cc1	6	-5	-11	/	1	17
COCCn1c(/C=C/c2ccccc2)nc2ccccc21	65*	37	-7	42	-480	41
Cc1ccc(S(=O)(=O)N2CCN(C)CC2)c2nsnc12	0	-12	-10	/	8	7
CCCCCCCCCCCC1N=C(N)NC(CCCO)=C1C(=O)OC (stereo not given)	/	/	/	/	14	63*
CN(C)S(=O)(=O)c1ccc(NC(=O)c2cc3ccccc3o2)cc1	10	-7	-3	24	-4	-8
Cc1cc(C)cc(Nc2nc3ccccc3c(=O)[nH]2)c1	4	-1	-1	14	-144	5
COc1ccc(C2CC(c3cccs3)=NN2C(=O)CCl)cc1OC (stereo not given)	-2	1	-9	/	-101	96*
O=C(N/N=C1\CCc2ccccc21)c1ccccc1O	78*	58*	71*	54*	-13	63*
Cc1ccc(NC(=O)c2nsc(Cl)c2Cl)cc1	62*	31	54*	5	7	18
CC(=O)Nc1ccc(-c2cn3cc(C)ccc3n2)cc1	-5	-19	3	40	-276	45
Clc1ccc(-n2cnc3c(Cl)ncnc32)cc1Cl	/	/	/	/	14	74*
CCOc1cc(CNc2ccc(O)cc2)ccc1OCc1ccc(Cl)cc1Cl	72*	-6	-3	-20	75*	10
O=C(COC(=O)c1ccccc1C(=O)c1ccc(Cl)c([N+](=O)[O-])c1)NC1CC1	-16	-1	4	9	22	93*
O=[N+]([O-])c1ccc(S(=O)(=O)Nc2ccc(S(=O)(=O)N3CCCC3)cc2)cc1	-3	-16	-41	/	22	9
CCOC(=O)c1sc(NC(=O)Nc2ccc(F)cc2)nc1C	6	-14	7	42	8	51*
Cc1cc(=O)[nH]c2nnc(-c3ccc(Br)cc3)n12	-1	-3	22	/	23	73*
CCCc1ccc(-c2cc(C(=O)NC3=NCCS3)c3ccccc3n2)cc1	0	-5	13	54*	-21	72*
Nc1cccc(-c2cc3ccccc3oc2=O)c1	11	2	10	-21	3	6

From PubChem BioAssay
